Results filed as inconclusive are left out. Active and inactive are the calls of the source. Cut-off read from the data, not from the text of the source, unless noted: active = inhibition above about 80%; inactive = the rest.
Experiments:
[1] = growth inhibition of DIPG glioma cells, dose response, cell-based, SU-DIPG-XVII, MIPE5.0, CellTiter-Glo, qHTS (AID 1347060; cut-off not given, nearly all actives have AC50 up to about 26 µM;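 note: cells exposed to compound for 48 hours before viability readout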); conditions: SU-DIPG-XVII viability, CellTiter-Glo ATP luminescence
[2] = viability loss in pontine glioma line – cell-based, SU-DIPG-XXV, MIPE5.0, CellTiter-Glo, qHTS, dose response (AID 1347065; cut-off not given, nearly all actives have AC50 up to about 26 µM;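 note: cells exposed to compound for 48 hours before ATP readout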); conditions: CellTiter-Glo ATP luminescence
[3] = JHH-DIPG-1 glioma cell viability, MIPE5.0 library, CellTiter-Glo luminescence, qHTS (AID 1347067; cut-off not given, nearly all actives have AC50 up to about 26 µM;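 note: cells exposed to compound for 48 hours before readout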); conditions: JHH-DIPG-1 glioma viability, CellTiter-Glo ATP luminescence
[4] = LFS_MB_P medulloblastoma growth inhibition, cell-based, chromothripsis tumors, cisplatin or BGB combos (AID 1671449); conditions: LFS_MB_P medulloblastoma cells;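 note: cells exposed for 96 hours; 0% = vehicle DMSO and 100% = killing by high DMSO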
[5] = HDN33 neuroblastoma growth inhibition, cell-based, chromothripsis tumors, cisplatin or BGB combos (AID 1671450); conditions: HDN33 neuroblastoma cells, stronger effect = higher value;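 note: cells exposed to compound for four days; 0% = vehicle DMSO and 100% = cell killing by high DMSO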
[6] = ICB984 medulloblastoma cell growth inhibition, synergistic combos for chromothripsis tumors, cisplatin or BGB combos (AID 1671451; call rule not given here;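 note: cells exposed for 96 hours before readout; 0% = vehicle DMSO and 100% = killing by high DMSO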); conditions: ICB984 medulloblastoma cells, drug combinations, stronger effect = higher value
[7] = LFS_MB_1R medulloblastoma cell growth inhibition, synergistic combos for chromothripsis tumors, cisplatin or BGB combos (AID 1671452); conditions: LFS_MB_1R medulloblastoma cells, stronger effect = higher value;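 note: cells exposed for 96 hours before readout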
[8] = HTB85 osteosarcoma cell growth inhibition, synergistic combos for chromothripsis tumors, BGB or cisplatin IC20 combos (AID 1671453); conditions: HTB85 osteosarcoma cells, drug combinations, stronger effect = higher value;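 note: cells exposed for 96 hours before readout; 0% = vehicle DMSO and 100% = high DMSO killing control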
[9] = CRL2098 osteosarcoma cell growth inhibition, synergistic combos for chromothripsis tumors, BGB or cisplatin IC20 combos (AID 1671454); conditions: CRL2098 osteosarcoma cells, drug combinations, stronger effect = higher value;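 note: cells exposed for 96 h before readout; 0% = vehicle DMSO and 100% = killing by high DMSO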
[10] = HD-MB03 medulloblastoma cell growth inhibition, synergistic combos for chromothripsis tumors, BGB or cisplatin IC20 combos (AID 1671455; in the data active = inhibition above about 83%;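 note: 0% = vehicle DMSO and 100% = high DMSO as cytotoxic control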); conditions: HD-MB03 medulloblastoma cells, stronger effect = higher value
[11] = UWB1.289 ovarian carcinoma cell growth inhibition, synergistic combos for chromothripsis tumors, BGB or cisplatin combos (AID 1671456); conditions: UWB1.289 ovarian carcinoma cells, stronger effect = higher value;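 note: cells exposed to compound for four days; 0% = vehicle DMSO and 100% = killing by high DMSO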
[12] = LFS_MB_2R medulloblastoma cell growth inhibition, synergistic combos for chromothripsis tumors, cisplatin combos (AID 1671457); conditions: LFS_MB_2R medulloblastoma cells, stronger effect = higher value;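 note: cells exposed to compound for four days before readout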
[13] = MDA-MB-436 breast carcinoma cell growth inhibition, synergistic combos for chromothripsis tumors, BGB or cisplatin combos (AID 1671458; call rule not given here;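 note: cells exposed for 96 hours; 0% = vehicle DMSO and 100% = killing by high DMSO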); conditions: MDA-MB-436 breast carcinoma growth inhibition, drug combinations, stronger effect = higher value
[14] = UWB1.289_BRCA1 ovarian cancer growth, cell-based, BGB or cisplatin combinations (AID 1671459); conditions: UWB1.289 BRCA1 ovarian carcinoma, drug combinations, stronger effect = higher value
[15] = human astrocyte viability loss, single and combined drugs, cytotoxicity control for chromothriptic childhood tumor combination screen, cell-based, BGB or cisplatin IC20 combos (AID 1671460); conditions: Human astrocytes, drug combinations, stronger effect = higher value;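 note: cells exposed to compounds for 96 hours before viability readout; 0% = vehicle and 100% = killing control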
[16] = growth inhibition of BT084 medulloblastoma cells, cell-based, ICGC_MB145, cisplatin and BGB IC40 combos (AID 1671461); conditions: drug combinations, stronger effect = higher value;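 note: cells exposed to drugs for 96 hours; 0% = vehicle DMSO and 100% = high DMSO full killing control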
[17] = growth inhibition of RCMB18 medulloblastoma cells, cell-based, cisplatin and BGB IC40 combos (AID 1671462); conditions: stronger effect = higher value;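 note: cells exposed to compound for four days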
[18] = growth inhibition of CRL1545 osteosarcoma cells, cell-based, cisplatin and BGB IC20 combos (AID 1671464); conditions: stronger effect = higher value;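 note: cells exposed to compound for 96 hours before readout; 0% = vehicle DMSO and 100% = high DMSO killing control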
[19] = measured here: combination with BGB IC40, at 0.05 µM
[20] = measured here: with BGB IC20 combination, at 0.5 µM
[21] = measured here: with cisplatin IC20 combination, at 0.5 µM
[22] = measured here: combination with cisplatin, at 0.5 µM
[23] = measured here: combination with cisplatin, at 5 µM

Structure (SMILES): CN[C@@H]1CN(c2ccc3c(=O)c(C(=O)O)cn(-c4nccs4)c3n2)C[C@H]1OC
- AC50 [1]: 0.91 µM (active)
- AC50 [2]: 5.74 µM (active)
- AC50 [3]: 9.1 µM (active)
- inhibition ([4]; at 0.5 µM, stronger effect = higher value): -19.9% (inactive)
- inhibition ([4]; measured here: combination with BGB IC20, at 0.005 µM): -32.1%
- inhibition ([4]; measured here: combination with BGB IC40, at 0.005 µM): -41.7%
- inhibition [4, 19]: -39.5%
- inhibition ([4]; measured here: combination with cisplatin, at 0.5 µM, stronger effect = higher value): -37.3%
- inhibition ([4]; measured here: combination with cisplatin, at 5 µM, stronger effect = higher value): 59.3%
- inhibition ([5]; BGB combo, at 5 µM): 99.1%
- inhibition ([5]; at 0.5 µM): 57% (inactive)
- inhibition ([5]; cisplatin combo, at 5 µM): 99.4%
- inhibition [5, 20]: 48.4%
- inhibition [5, 21]: 56.4%
- inhibition ([5]; single agent, at 5 µM): 99.6%
- inhibition ([6]; BGB IC20 combo, at 0.005 µM): 19.2%
- inhibition ([6]; BGB IC40 combo, at 0.005 µM): -11.4%
- inhibition ([6]; BGB IC40 combo, at 0.05 µM): 100%
- inhibition ([6]; at 0.5 µM): -34.8% (inactive)
- inhibition ([6]; cisplatin combo, at 0.05 µM): 100%
- inhibition ([6]; cisplatin combo, at 0.5 µM): -31.3%
- inhibition ([6]; cisplatin combo, at 5 µM): -34.3%
- inhibition ([6]; measured here: 5 uM single agent, at 5 µM): -6.89%
- inhibition ([7]; at 0.5 µM): 3.38% (inactive)
- inhibition [7, 19]: 4.5%
- inhibition [7, 22]: 47.4%
- inhibition [7, 23]: 92.8%
- inhibition ([8]; at 0.5 µM): 51.4% (inactive)
- inhibition ([8]; measured here: with BGB IC20, at 0.5 µM): 49.9%
- inhibition ([8]; measured here: with BGB IC20, at 5 µM): 99.2%
- inhibition ([8]; measured here: with cisplatin IC20, at 0.5 µM): 42.9%
- inhibition ([8]; measured here: with cisplatin IC20, at 5 µM): 99.3%
- inhibition ([8]; single agent, at 5 µM): 99.2%
- inhibition ([9]; at 0.5 µM): 18.1% (inactive)
- inhibition ([9]; measured here: combination with BGB at IC20, at 0.5 µM): 27.9%
- inhibition ([9]; measured here: combination with cisplatin at IC20, at 0.5 µM): -2.11%
- inhibition ([10]; at 0.5 µM): 72.5% (inactive)
- inhibition ([10]; measured here: combo with BGB at IC20, at 0.5 µM): 63.8%
- inhibition ([10]; measured here: combo with cisplatin at IC20, at 0.5 µM): 74.4%
- inhibition ([11]; at 0.5 µM): 14.7% (inactive)
- inhibition ([11]; measured here: inhibition with BGB combination, at 0.05 µM): -25.3%
- inhibition ([11]; measured here: inhibition with cisplatin combination, at 0.05 µM): -22.6%
- inhibition ([12]; at 0.5 µM): -28.9% (inactive)
- inhibition [12, 22]: -26%
- inhibition [12, 23]: 34.8%
- inhibition ([13]; at 0.5 µM): 25.6% (inactive)
- inhibition ([13]; measured here: BGB combination, at 0.5 µM): 14%
- inhibition ([13]; measured here: BGB combination, at 5 µM): 70.2%
- inhibition ([13]; measured here: cisplatin combination, at 0.5 µM): 8.1%
- inhibition ([13]; measured here: cisplatin combination, at 5 µM): 85.8%
- inhibition ([14]; BGB combination, concentration series, at 5 µM): 94.6%
- inhibition ([14]; at 0.5 µM): 13.7% (inactive)
- inhibition ([14]; cisplatin combination, concentration series, at 5 µM): 98.3%
- inhibition ([15]; at 0.5 µM): 33.4% (inactive)
- inhibition ([15]; measured here: combo with BGB IC20, at 0.5 µM): 29%
- inhibition ([15]; measured here: combo with cisplatin IC20, at 0.5 µM): 13.3%
- inhibition ([16]; at 0.5 µM): -20% (inactive)
- inhibition ([16]; cisplatin combination, at 0.5 µM): -18.3%
- inhibition ([16]; cisplatin combination, at 5 µM): 37.6%
- inhibition ([16]; measured here: BGB IC40 combination 0.05 uM, at 0.05 µM): -77.9%
- inhibition ([16]; single agent, at 5 µM): 101%
- inhibition ([17]; at 0.5 µM): -5.3% (inactive)
- inhibition ([17]; cisplatin combo, at 5 µM): 84.6%
- inhibition ([17]; measured here: BGB IC40 combination, at 0.05 µM): -18.9%
- inhibition [17, 22]: 32.1%
- inhibition ([17]; single agent, at 5 µM): 87.5%
- inhibition ([18]; at 0.5 µM): 17.4% (inactive)
- inhibition [18, 20]: 16.9%
- inhibition [18, 21]: 16.4%
- inhibition ([18]; single agent, at 0.05 µM): 9.09%
- inhibition ([18]; single agent, at 5 µM): 99.7%
